# Screening results (PubChem BioAssay)
# Rab9 prom act – activates the Rab9 promoter; Huh7 Rab9 promoter-luciferase reporter, luminescence, 24 h; Potency, µM (titrated, usually from 9.22 µM), actives largely listed as activators; 320,000 compounds, 2.8% hits; also: nearly all actives have a fitted effect of over 60% in size
#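 Measured in stably transfected Huh7 cells bearing a Rab9 promoter–luciferase construct: 24 h compound treatment at 37 °C, followed by luminescence detection.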
# NPC1 promoter act – activators of NPC1 promoter; Huh7 NPC1 promoter luciferase reporter, 24 h; Potency, µM (highest dose often 9.22 µM), most hits filed as activators; 320,000 compounds, 2.4% hits; AID 485313; also: nearly all actives have a fitted effect of over 60% in size
#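 NPC1 promoter–luciferase Huh7 cells; 24 h compound; luminescence.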
# ELG1 genotox – genotoxicity induction in ELG1-luciferase HEK293T cells. HEK293T ELG1-luciferase reporter, luminescence, 16 h. Potency, µM (series often up to 46 µM), hits mostly activators. 330,000 compounds, 1.3% hits; also: nearly all actives have a fitted effect of over 60% in size
#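 Genotoxic stress is detected as increased luminescence from luciferase-tagged ELG1 in HEK293T cells, measured with ONE-Glo after a 16 hr treatment at 37 °C.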
# SMN2 splice up – increases expression of the SMN2 splice variant; HEK293 SMN2-luciferase splicing reporter, luminescence, 30-36 h; Potency, µM (titrated, usually from 46.1 µM), actives largely listed as activators; 210,000 compounds, 2.8% hits; also: nearly all actives have a fitted effect of over 55% in size
#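 HEK293 cells carry an SMN2 minigene-luciferase reporter in which exon 7 inclusion puts luciferase in frame. Cells were seeded at 2000 cells/well, attached for 10-12 hours, then exposed to compounds for 30-36 hours at 37C before ONE-Glo luminescence.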
# FLuc modulator – inhibits or activates purified firefly luciferase, miR-21 counter-screen | Potency, µM (top dose mostly 57.5 µM), actives largely listed as inhibitors | P08659 | purified FLuc, Km substrates, luminescence inhibition | 360,000 compounds, 6.9% hits | AID 588342; also: nearly all actives have a fitted effect of over 55% in size
# Target sequence (P08659 whole entry, looked up): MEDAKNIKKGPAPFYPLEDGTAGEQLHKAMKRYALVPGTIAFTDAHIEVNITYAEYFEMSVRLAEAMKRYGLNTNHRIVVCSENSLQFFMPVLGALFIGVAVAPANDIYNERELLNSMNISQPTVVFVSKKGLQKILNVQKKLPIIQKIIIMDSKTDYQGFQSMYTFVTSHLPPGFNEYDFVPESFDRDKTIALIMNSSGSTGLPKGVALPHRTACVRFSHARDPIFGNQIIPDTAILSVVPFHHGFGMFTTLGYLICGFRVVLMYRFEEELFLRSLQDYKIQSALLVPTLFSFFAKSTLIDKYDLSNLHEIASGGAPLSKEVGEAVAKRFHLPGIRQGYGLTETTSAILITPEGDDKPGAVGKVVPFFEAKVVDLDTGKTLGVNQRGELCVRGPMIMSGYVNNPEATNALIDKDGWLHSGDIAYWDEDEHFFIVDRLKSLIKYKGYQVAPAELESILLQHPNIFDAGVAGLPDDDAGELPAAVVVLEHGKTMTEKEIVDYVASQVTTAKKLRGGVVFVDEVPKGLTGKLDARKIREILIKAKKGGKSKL
#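 Purified P. pyralis luciferase, 10 nM final, with Km-level 10 uM D-luciferin and 10 uM ATP in 50 mM Tris acetate pH 7.5, 10 mM Mg acetate, 0.01% Tween-20, 0.05% BSA; 6-point qHTS titration about 60 µM downward; luminescence read.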
# A number is an active result; 0 = inactive; ? = inconclusive; - = no result shown; [ ] = another dose, or the depositor's remark. Only some compounds are listed: those with a hit (about 7.4% of all), similar ones and a draw of the others. Calls follow the shape of the dose curve; as a rule, active = well fitted curve in the direction sought with a large enough effect; inconclusive = small, poorly fitted or top-dose-only effect, or another doubt; inactive = no such curve, though single readings can be large; an effect the other way counts as inactive or inconclusive.
SMILES,Rab9 prom act,NPC1 promoter act,ELG1 genotox,SMN2 splice up,FLuc modulator
O=C(O/N=C/c1ccc2c(c1)OCO2)c1ccc([N+](=O)[O-])cc1,0,0,0,0,0
COc1ccc(CNC(=O)C2COc3ccccc3O2)cc1 (centres undefined),?,?,0,12.6µM,?
COc1ccccc1C(=O)NC(=S)Nc1cccnc1Cl,1µM,1.12µM,0.82µM,-,2.39µM
CN(C)S(=O)(=O)c1ccc(-c2cn3ccccc3n2)cc1,2.5µM,?,5.8µM,?,5.4µM
Cc1noc(C)c1COc1cccc(C(=O)Nc2ccc(Br)cc2F)c1,-,-,0,-,-
CC(C)c1ccc(NC(=O)c2cccnc2)cc1,3.98µM,?,20.6µM,?,16.9µM
CS(=O)(=O)Oc1ccc2c(c1)O/C(=C\c1cccc([N+](=O)[O-])c1)C2=O,0,0,0,-,0
c1ccc(-c2nc3ccccc3[nH]2)cc1,1.58µM,3.55µM,?,-,7.57µM
c1ccc2c(c1)oc1c(Nc3ccc4c(c3)OCO4)ncnc12,1µM,1.4µM,5.8µM,?,2.1µM
C(=N\Nc1ccc(-n2ccnc2)nn1)/c1ccccc1,0,0,0,0,0
Cc1cc(C(=O)CSc2nc3ccccc3[nH]2)c(C)n1Cc1ccco1,0.501µM,0.708µM,?,?,0.757µM
CC(C)CCNC(=O)c1ccc2c(c1)nc1n2CCCCC1,-,-,-,-,6.01µM
O=C(COC(=O)CCC(=O)c1cccs1)Nc1cccc(F)c1,0,0,0,-,0
COc1ccc(C(=O)CSc2nccn2C)cc1,3.5µM,2.8µM,23µM,-,17µM
O=C(NCc1cccnc1)C(=O)Nc1nc2ccccc2s1,0,0,?,0,15µM
Cc1ccc(Nc2nc3ccccc3o2)cc1F,1.6µM,?,5.8µM,?,6µM
CC(C)C(NC(=O)c1ccccc1)C(=O)NCCc1ccccc1 (centres undefined),0,0,0,0,0
CCc1ccc(NC(=O)c2sc3nc4n(c(=O)c3c2C)CCC4)cc1,?,0,0,-,15µM
Cc1[nH]n(-c2ccccc2)c(=O)c1C(c1cc(Cl)ccc1O)c1c(C)[nH]n(-c2ccccc2)c1=O,-,-,-,0,19µM
CNC[C@@H]1Oc2ccc(NC(=O)Nc3cccc4ccccc34)cc2C(=O)N([C@@H](C)CO)C[C@@H]1C,-,-,0,-,-
CNc1oc(-c2ccc(Cl)cc2)nc1C#N,?,?,?,0,11µM
O=c1[nH]c2ccccc2nc1NCc1ccccc1,0,0,0,-,?
CC(=O)N1CCN(C(=O)c2ccc3oc(CCCc4ccccc4)nc3c2)CC1,0,0,0[9.26 µM],-,0
Oc1c(CN2CCOCC2)cc(COCc2ccccc2)c2cccnc12,0,0,18.4µM,0,0
COc1ccc(-n2nc(C(=O)NCC(=O)N3CCN(c4ccccc4F)CC3)c3ccccc3c2=O)cc1OC,0,?,0,-,0.95µM
SMILES,Rab9 prom act,NPC1 promoter act,ELG1 genotox,SMN2 splice up,FLuc modulator
CCC(=O)Nc1cc2nn(-c3ccc(C)cc3)nc2cc1C,?,?,?,0,0.11µM
CCc1ccc(/C=C2\SC(=S)N(CCC(=O)N3CCN(C)CC3)C2=O)cc1,0,0,0,0,2.7µM
Cn1c(CN2CCOCC2)nnc1SCC(=O)Nc1ccc2c(c1)OCCO2,0,0,0,8.9µM,0
CC(=O)Nc1nc(-c2ccc(Cl)cc2)ns1,3.98µM,?,0,?,10.7µM
O=C(/C=C/c1ccc(N2CCC(c3ccccc3)=N2)cc1)c1ccccc1,0,0,0,0,15.1µM
Cc1cccc(N2CCN(Cc3nnc(-c4cccc(Br)c4)o3)CC2)c1C,-,-,-,0,0
Cc1[nH]n(C(N)=S)c(=O)c1N=Nc1ccc(Br)cc1,2.8µM,3.5µM,?,-,2.4µM
CC(C)CCSc1nc2ccccc2[nH]1,3.5µM,3.5µM,?,14µM,11µM
CCCCSCCCNC(=O)c1cn(CC)c2ccc(S(=O)(=O)N3CCCCCC3)cc2c1=O,-,-,-,0,0
O=C(Nc1cccc([N+](=O)[O-])c1)c1ccc2nc(N3C(=O)CCC3=O)sc2c1,0,0,0,0,0
Cc1csc(NC(=O)c2ccccc2O)n1,?,?,?,0,12µM
O=C(O)c1cc(-c2cccc3ccccc23)nc2ccccc12,0,0,0,-,27µM
Cc1cc2nc(C)c(Cl)c(=O)n2[nH]1,0,0,0,0,0
COc1ccc2[nH]cc(CCNC(=O)c3ccccc3Cl)c2c1,0,0,0,-,0
COc1ccc2cc(CO)c3cc(OC)c(OC)cc3c2c1,-,-,0,-,-
COc1ccc(-c2nc(SCC(=O)N(CC(C)C)c3c(N)n(Cc4ccccc4)c(=O)[nH]c3=O)n[nH]2)cc1,0,0,0,-,1.9µM
O=C(Nc1ccccc1Cl)[C@H](CSCc1ccccc1)N1Cc2ccccc2C1=O,-,-,-,0,0
Cc1ccc(-n2nc3ccc(NC(=O)c4ccco4)cc3n2)cc1,?,0,15µM,0,9.5µM
O=C(Nc1ccccc1)Nc1ccccn1,?,?,?,14.1µM,12µM
COc1ccc(-c2cn(Cc3ccc4c(c3)C(=O)c3ccccc3C4=O)nn2)cc1,0,0,0,-,0
CC(C)(C)c1ccc(C(=O)NCc2nnc(SCC(=O)NC3CCCCC3)o2)cc1,0[1.84 µM],0,0,-,19µM
COc1ccccc1/C=C/C=N/n1c(-c2ccncc2)n[nH]c1=S,0,0,0,0,12µM
COC(=O)c1c(C)[nH]c(O)c1C=Nc1ccc(Oc2ccccc2)cc1,0,0,0,0,?
O=C(c1cc(Br)ccc1O)c1cc(Br)ccc1O,-,-,-,0[9.22 µM],-
CCCCCCCCCC(=O)N/N=C/c1ccc(C)s1,0,0,?,-,0
SMILES,Rab9 prom act,NPC1 promoter act,ELG1 genotox,SMN2 splice up,FLuc modulator
O=C(CSc1ccc(-c2ccc(F)cc2)nn1)N1CCCCC1,0,0,0,0,?
c1ccc(CNc2ccc3c(c2)ncn3C2CCCCC2)nc1,?,?,0,0,13µM
Cc1nc(-c2ccc(C)c(S(=O)(=O)N3CCC(C(=O)NCc4ccc(Cl)cc4)CC3)c2)no1,-,-,-,-,0
CCN(CC)c1ccc(/C=C2\SC(=O)N(C(C)C)C2=O)o1,0,0,0,-,19µM
Cc1nc2c(C(=O)NCc3ccccc3Cl)c[nH]n2c(=O)c1Cc1cccc(Cl)c1,-,-,-,0,?
COc1ccc(OCC(=O)NNC(=S)NC(=O)c2ccc(Br)o2)cc1,0[1.84 µM],0,0,-,?
CCOC(=O)c1ccc(NC(=O)c2ccco2)cc1,2.2µM,3.5µM,?,-,11µM
COC(=O)N/N=C/c1cc(N=Nc2ccccc2Cl)ccc1O,?,?,0,-,6µM
Cc1ccc(C(=O)NCC(=O)NCCCc2ccccc2)s1,0,0,0,-,0
COc1ccc(OC)c(S(=O)(=O)n2ccnc2C(C)C)c1,0,0,0,-,0
O=C(NCCOc1ccccc1F)c1cc(F)c(F)cc1Cl,1.4µM,0.71µM,?,2µM,3µM
